A selection: hits, their analogues and other compounds. The true share with any hit is near 3.1%.
ATG4B inh: ATG4B (human) cysteine protease inhibition | ATG4B cleavage of LC3-PLA2, NBD-HPC fluorescence, 1 h | actives 0.51% (n = 340,000) | inhibition, % at 8.33 µM; in the data active means inhibition above about 40%
Target sequence (Q9Y4P1 whole entry, looked up): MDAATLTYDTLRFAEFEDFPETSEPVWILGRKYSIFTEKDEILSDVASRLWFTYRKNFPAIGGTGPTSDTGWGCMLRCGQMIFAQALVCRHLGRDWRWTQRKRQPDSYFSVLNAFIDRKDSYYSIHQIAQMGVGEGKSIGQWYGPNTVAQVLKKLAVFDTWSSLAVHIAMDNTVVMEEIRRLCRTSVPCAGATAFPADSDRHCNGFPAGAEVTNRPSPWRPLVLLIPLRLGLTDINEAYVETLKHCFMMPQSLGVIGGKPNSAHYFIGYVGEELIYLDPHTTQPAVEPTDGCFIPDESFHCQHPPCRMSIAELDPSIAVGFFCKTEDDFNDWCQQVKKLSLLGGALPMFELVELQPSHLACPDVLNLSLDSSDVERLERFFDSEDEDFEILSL
FAS-TE inh: blocks the thioesterase domain of human fatty acid synthase; recombinant FAS-TE, OMFH fluorogenic substrate, fluorescence endpoint; inhibition, % at 15 µM; actives 0.67% (n = 360,000);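 active means compounds whose normalised, plate-corrected inhibition of enzyme fluorescence in the single-dose primary screen is 50% or more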;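 further: 0% = DMSO with enzyme and 100% = substrate without enzyme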
Mot1-301 SUMO: SUMOylation pathway inhibition by Mot1-301 growth rescue. growth rescue, % at 18.8 µM. AID 2716. actives 1% (n = 320,000). S. cerevisiae Mot1-301 growth rescue, ATP luminescence, 38.5C; percent above DMSO median, 100 means doubled;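 active means every valid replicate shows activation above 250% relative to neutral control wells; inactive means the rest, any valid replicate at or below 250%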;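 further: OY570 slx delta 5 strain wells were the positive control but not used for scaling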
Calb FLC: C. albicans growth modulation with fluconazole. C. albicans CaCi-2 (fluconazole-resistant clinical isolate) + fluconazole, Alamar Blue growth, 48 h. growth inhibition, % (no concentration beside the values). actives 0.57% (n = 300,000);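 active means growth inhibition above about 58% in most replicates, limit read from the data, passing the limit was not always enough; inconclusive means exactly half the replicates above a set limit; inactive means most replicates below a set limit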;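 further: all wells also contain fluconazole at 8 µg/ml as a sub-toxic cotreatment; 0% = median of DMSO wells and 100% = median of geldanamycin control wells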
NadD block: inhibitors of Staphylococcus aureus NadD; purified NadD enzyme, colorimetric absorbance read-out; inhibition, % at 20 µM; actives 0.78% (n = 360,000); in the data active means inhibition above about 26%
PLA2 ctr: counter-screen for ATG4B inhibitors: human phospholipase A2; shares compounds with ATG4B inh; purified PLA2, NBD-C6-HPC fluorescence, 45 min; inhibition, % at 8.33 µM; actives 66% (n = 1,600); AID 588402; in the data active means inhibition above about 50%
Target sequence (P04054 whole entry, looked up): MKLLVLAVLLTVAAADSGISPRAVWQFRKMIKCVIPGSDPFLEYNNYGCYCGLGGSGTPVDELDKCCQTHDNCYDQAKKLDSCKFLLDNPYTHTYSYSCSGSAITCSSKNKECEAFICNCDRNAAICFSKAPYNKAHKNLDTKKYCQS
The depositor's hits bear a star.

What do the screens show for `N#CC(C#N)=C1C=CC=CN1/C(=C\c1ccco1)C(=O)c1ccccc1`?
ATG4B inh: 2.5; FAS-TE inh: 6.3; Mot1-301 SUMO: 17.1; NadD block: -2.1

What do the screens show for `CN1CCN(CCCNCc2cn(CCC#N)c3ccccc23)CC1`?
ATG4B inh: -4.5; FAS-TE inh: -4.7; Mot1-301 SUMO: -17.6; Calb FLC: 2.7; NadD block: 0.4

Results for Cc1ccccc1-c1nnn(Cc2ccc(F)cc2Cl)n1 ?
ATG4B inh: 43.8*; FAS-TE inh: 32.5; Mot1-301 SUMO: -6.8; Calb FLC: -8.3; NadD block: 0.0; PLA2 ctr: 46.4

What do the screens show for `CCCCCCNC(=O)c1cc(S(=O)(=O)N2CCc3ccccc32)ccc1F`?
ATG4B inh: -9.4; FAS-TE inh: 2.3; Mot1-301 SUMO: -11.3; Calb FLC: 1.6; NadD block: -6.2

Results for Cc1ccc(C(=O)Nc2ncc(Cc3ccc(F)cc3)s2)o1 ?
ATG4B inh: 57.1*; FAS-TE inh: 12.8; Mot1-301 SUMO: 17.3; Calb FLC: -6.7; NadD block: -0.8; PLA2 ctr: 64.2*

How did NC(=O)C1CCN(C(=S)c2ccc(-c3ccc(Br)cc3)o2)CC1 do in these assays?
ATG4B inh: 50.8*; FAS-TE inh: -0.5; Mot1-301 SUMO: 1.8; Calb FLC: -6.6; NadD block: -6.7; PLA2 ctr: 41.1

How did NC(=O)c1ccc(NC(=O)COC(=O)/C=C/c2ccc(Br)o2)cc1 do in these assays?
ATG4B inh: -2.8; FAS-TE inh: -9.8; Mot1-301 SUMO: -4.2; NadD block: 4.5

How did C=CCn1c(SCC(=O)Nc2ccc3c(c2)CCC3)nnc1-c1cccs1 do in these assays?
ATG4B inh: 67.3*; FAS-TE inh: 8.7; Mot1-301 SUMO: 0.1; Calb FLC: -1.4; NadD block: 8.6; PLA2 ctr: 51.7*

What do the screens show for `CCOc1ccc(-c2cc(C(=O)NCCCN3CCCC3)c3ccccc3n2)cc1`?
ATG4B inh: -0.3; FAS-TE inh: -7.9; Mot1-301 SUMO: -3.9; Calb FLC: -0.9; NadD block: -0.3

How did COc1ccc(OC)c(-c2csc(N(Cc3ccco3)C(=O)c3cccs3)n2)c1 do in these assays?
ATG4B inh: 56.7*; FAS-TE inh: 33.3; Mot1-301 SUMO: 19.2; Calb FLC: 19.3; NadD block: 1.3; PLA2 ctr: 72.4*

Results for O=C(Nc1cccc(Cl)c1N1CCCC1)c1ccco1 ?
ATG4B inh: 62.6*; FAS-TE inh: 16.3; Mot1-301 SUMO: -20.0; Calb FLC: 7.1; NadD block: 1.6; PLA2 ctr: 67.5*

What do the screens show for `CCCCC[C@H]1CCCCC[C@H](O)C[C@H](O)[C@@H](O)/C=C/C(=O)O1`?
FAS-TE inh: -10.0; NadD block: -6.8

What do the screens show for `O=[N+]([O-])c1cc(CN2CCN(c3cccc(C(F)(F)F)c3)CC2)c2cccnc2c1O`?
ATG4B inh: 6.3; Mot1-301 SUMO: 53.9; Calb FLC: 2.1

Results for Cc1sc2nc(C3CC3)nc(N3CCN(C(=O)c4ccc(F)cc4)CC3)c2c1C ?
ATG4B inh: 62.4*; FAS-TE inh: 17.2; Mot1-301 SUMO: -0.9; Calb FLC: -2.7; NadD block: 7.4; PLA2 ctr: 77.8*

How did Fc1ccc(CNC(=S)Nc2cccc(C(F)(F)F)c2)cc1 do in these assays?
ATG4B inh: 70.9*; FAS-TE inh: 12.5; Mot1-301 SUMO: 5.8; Calb FLC: 6.9; NadD block: 0.9; PLA2 ctr: 69.7*

Results for O=C(Oc1cncc(Cl)c1)c1ccco1 ?
ATG4B inh: -5.7; FAS-TE inh: 0.4; Mot1-301 SUMO: 11.2; Calb FLC: -2.2; NadD block: -6.2

Results for O=C(O)c1ccccc1NS(=O)(=O)c1ccc(N/N=C/c2cccc(O)c2O)c([N+](=O)[O-])c1 ?
ATG4B inh: 50.5*; FAS-TE inh: 20.7; NadD block: 19.1; PLA2 ctr: 53.1*

How did COc1ccccc1C(=O)NC1CCCCCCC1 do in these assays?
ATG4B inh: -7.0; FAS-TE inh: -3.9; Mot1-301 SUMO: -14.6; Calb FLC: 1.7; NadD block: 0.4

Results for CCOC(=O)c1sc2ccccc2c1NC(=O)c1coc2ccccc2c1=O ?
ATG4B inh: 52.6*; FAS-TE inh: 28.3; Mot1-301 SUMO: 11.2; Calb FLC: 4.5; NadD block: -3.3; PLA2 ctr: 42.8

How did O=C1C=C(c2ccccc2)CO1 do in these assays?
ATG4B inh: -3.1; FAS-TE inh: -5.8; NadD block: -3.9

What do the screens show for `CSc1nc(N2CCOCC2)c2c3c(sc2n1)CCC3`?
ATG4B inh: 48.6*; FAS-TE inh: 2.1; Mot1-301 SUMO: -0.6; Calb FLC: -1.4; NadD block: -1.8; PLA2 ctr: 50.2*

How did Cc1ccc(S(=O)(=O)CCC(=O)OCCOc2cccc(Br)c2)cc1 do in these assays?
ATG4B inh: -4.4; FAS-TE inh: 26.8; Mot1-301 SUMO: 215.2; NadD block: -7.2

How did O=C(CC1OC(=O)c2ccccc21)Nc1ccccc1N1CCOCC1 (stereo not given) do in these assays?
ATG4B inh: 2.8; FAS-TE inh: -4.6; Mot1-301 SUMO: -5.9; Calb FLC: 10.1; NadD block: 4.3

Results for COc1cc(C=NNc2ccc(S(=O)(=O)Nc3ccccc3C(=O)O)cc2[N+](=O)[O-])ccc1O ?
ATG4B inh: 46.4*; FAS-TE inh: 11.6; Mot1-301 SUMO: 8.4; NadD block: 12.7; PLA2 ctr: 62.8*

Results for Cc1ccc(S(=O)(=O)Nc2ccccc2F)cc1C(=O)NNC(=O)c1ccccc1O ?
ATG4B inh: 7.3; FAS-TE inh: -1.5; Mot1-301 SUMO: -17.6; Calb FLC: 69.1; NadD block: -1.4

What do the screens show for `O=C(c1ccc(Cn2c(=S)[nH]c3ccccc3c2=O)cc1)N1CCN(c2ccccn2)CC1`?
ATG4B inh: 46.9*; FAS-TE inh: 11.9; Mot1-301 SUMO: 165.1; Calb FLC: inconclusive; NadD block: 8.6; PLA2 ctr: 65.7*

How did C=Cc1ccc(Cn2c(C)c(C(=O)NCc3ccc4c(c3)OCCO4)sc2=O)cc1 do in these assays?
FAS-TE inh: 16.3; NadD block: 1.8

How did COc1ccccc1N1CCN(Cc2cc(=O)n3ccsc3n2)CC1 do in these assays?
ATG4B inh: 7.7; FAS-TE inh: -8.8; Mot1-301 SUMO: 150.5; Calb FLC: 0.5; NadD block: -1.9

Results for Cc1sc2nc(C3CC3)nc(N3CCN(C(=O)c4ccccc4F)CC3)c2c1C ?
ATG4B inh: 54.5*; FAS-TE inh: 19.2; Mot1-301 SUMO: 43.4; Calb FLC: -2.8; NadD block: 4.1; PLA2 ctr: 71.5*

What do the screens show for `CCOC(=O)CSc1nc2ccccc2c(=O)n1C1CCCC1`?
ATG4B inh: 43.6*; FAS-TE inh: 11.2; Mot1-301 SUMO: 13.1; Calb FLC: 3.9; NadD block: -11.6; PLA2 ctr: 64.8*
